# Measurements taken from PubChem BioAssay (Tox21).
# Values joined by “and” are separate entries in the source; they are usually repeats but may differ in a detail not shown here. Identical values can stand only once. Records with an inconclusive call do not appear. Entries that show only a call come without a potency. Values without a mark were called inactive. Active and inactive are the calls of the source. The call rests on the fitted dose curve; in most records, active means well fitted curve in the direction sought with a large enough effect in the repeat runs; inconclusive means weak or mixed curves; inactive means no such curve, though single readings can be large; an effect the other way counts as inactive or inconclusive.
# Legend:
# [1] = target: Cytochrome P450 2C9 (Homo sapiens) (UniProt P11712); experiment: Cytochrome P450 Family 2 Subfamily C Member 9 (CYP2C9) small molecule antagonists: luciferase reporter qHTS assay (AID 1671198); conditions: P450-Glo CYP2C9 enzyme assay, luciferin luminescence; series mostly up to 115 µM; further: nearly all actives have a fitted effect of over 50% in size; further: potency means the concentration at half of the fitted maximal effect
# Method in brief: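 P450-Glo proluciferin substrate with CYP2C9 enzyme; 10 min RT preincubation, then NADPH regeneration 1 h at 37C; luciferin detection reagent 20 min RT, luminescence in relative luminescence units.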
# [2] = target: Cytochrome P450 1A2 (Homo sapiens) (UniProt P05177); experiment: Cytochrome P450 Family 1 Subfamily A Member 2 (CYP1A2) small molecule antagonists: luciferase reporter qHTS assay (AID 1671199); conditions: P450-Glo CYP1A2 enzyme, luciferin luminescence, 1 h; series mostly up to 115 µM; further: nearly all actives have a fitted effect of over 50% in size; further: potency means the concentration at half of the fitted maximal effect
# Method in brief: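 Luminescence from luciferin formed by CYP1A2 from a proluciferin substrate, read 20 min after detection reagent. Compound was pre-incubated 10 min with enzyme-substrate, and reaction started with NADPH regeneration solution for 1 h at room temperature; furafylline control.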
# [3] = target: Voltage-gated inwardly rectifying potassium channel KCNH2 (Homo sapiens) (UniProt Q12809); experiment: Human Ether-a-go-go-Related Gene (hERG) channel small molecule antagonists: fluorescence cell-based qHTS assay (AID 1671200); conditions: hERG-U2OS cells, FluxOR thallium flux fluorescence; series mostly up to 76.8 µM; further: nearly all actives have a fitted effect of over 50% in size; further: potency means the concentration at half of the fitted maximal effect;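 on activity change, negative = inhibition: hERG-expressing U2OS cells given a thallium stimulus after FluxOR II dye loading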
# Method in brief: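 Quantitative HTS in hERG-U2OS cells: thallium entry through the channel reports activity, read as continuous 480/540 nm fluorescence over 2 min after stimulus addition.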
# [4] = target: Cytochrome P450 2C19 (Homo sapiens) (UniProt P33261); experiment: Cytochrome P450 Family 2 Subfamily C Member 19 (CYP2C19) small molecule antagonists: luciferase reporter qHTS assay (AID 1671197); conditions: P450-Glo CYP2C19 enzyme, luciferin luminescence, 1 h; series mostly up to 115 µM; further: nearly all actives have a fitted effect of over 65% in size; further: potency means the concentration at half of the fitted maximal effect
# Method in brief: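 First, compounds are pinned into enzyme-substrate mix and held 10 min at room temperature. Second, NADPH regeneration solution is added and plates incubate 1 h at 37C. Third, detection reagent is added and luminescence read after 20 min.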
# [5] = target: Cytochrome P450 3A4 (Homo sapiens) (UniProt P08684); experiment: Cytochrome P450 Family 3 Subfamily A Member 4 (CYP3A4) small molecule antagonists: luciferase reporter qHTS assay (AID 1671201); conditions: P450-Glo CYP3A4 enzyme, luciferin luminescence, 1 h; series mostly up to 115 µM; further: nearly all actives have a fitted effect of over 50% in size
# Method in brief: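 Inhibition of CYP3A4 is measured as loss of light: the enzyme converts a proluciferin substrate to luciferin, detected luminescently. Reaction ran 1 h at room temperature with NADPH regeneration after a 10 min compound preincubation.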
# Chain of Voltage-gated inwardly rectifying potassium channel KCNH2 (Homo sapiens) (Q12809 whole entry, looked up): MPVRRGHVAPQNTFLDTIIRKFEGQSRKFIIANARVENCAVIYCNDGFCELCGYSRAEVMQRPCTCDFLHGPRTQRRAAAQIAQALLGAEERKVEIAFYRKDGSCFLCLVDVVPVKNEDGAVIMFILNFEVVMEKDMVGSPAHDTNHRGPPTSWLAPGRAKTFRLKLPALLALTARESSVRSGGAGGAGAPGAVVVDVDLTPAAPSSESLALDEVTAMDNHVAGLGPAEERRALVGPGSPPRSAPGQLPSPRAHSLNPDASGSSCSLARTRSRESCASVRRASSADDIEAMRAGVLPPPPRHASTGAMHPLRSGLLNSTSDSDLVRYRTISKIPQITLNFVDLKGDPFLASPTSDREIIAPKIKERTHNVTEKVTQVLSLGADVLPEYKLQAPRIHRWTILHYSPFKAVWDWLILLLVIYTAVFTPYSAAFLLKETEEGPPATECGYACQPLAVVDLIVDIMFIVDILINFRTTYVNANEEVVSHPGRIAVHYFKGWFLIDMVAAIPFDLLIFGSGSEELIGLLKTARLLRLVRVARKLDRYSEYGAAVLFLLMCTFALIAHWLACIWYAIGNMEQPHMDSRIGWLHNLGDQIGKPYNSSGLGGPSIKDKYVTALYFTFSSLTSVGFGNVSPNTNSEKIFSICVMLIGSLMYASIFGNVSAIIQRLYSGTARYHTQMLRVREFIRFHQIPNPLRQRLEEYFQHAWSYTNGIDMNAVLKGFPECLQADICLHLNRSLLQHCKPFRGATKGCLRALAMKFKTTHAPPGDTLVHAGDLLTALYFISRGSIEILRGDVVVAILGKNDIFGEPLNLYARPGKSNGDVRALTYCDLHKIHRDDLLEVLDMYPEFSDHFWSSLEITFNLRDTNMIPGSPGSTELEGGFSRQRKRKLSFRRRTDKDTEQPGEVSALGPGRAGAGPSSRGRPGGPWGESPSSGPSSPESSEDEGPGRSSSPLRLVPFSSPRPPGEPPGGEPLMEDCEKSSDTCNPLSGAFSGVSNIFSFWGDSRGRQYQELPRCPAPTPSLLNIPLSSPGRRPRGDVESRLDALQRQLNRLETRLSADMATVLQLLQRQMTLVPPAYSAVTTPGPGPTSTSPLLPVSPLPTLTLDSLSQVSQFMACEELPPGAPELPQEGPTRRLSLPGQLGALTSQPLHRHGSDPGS
# Chain of Cytochrome P450 1A2 (Homo sapiens) (P05177 whole entry, looked up): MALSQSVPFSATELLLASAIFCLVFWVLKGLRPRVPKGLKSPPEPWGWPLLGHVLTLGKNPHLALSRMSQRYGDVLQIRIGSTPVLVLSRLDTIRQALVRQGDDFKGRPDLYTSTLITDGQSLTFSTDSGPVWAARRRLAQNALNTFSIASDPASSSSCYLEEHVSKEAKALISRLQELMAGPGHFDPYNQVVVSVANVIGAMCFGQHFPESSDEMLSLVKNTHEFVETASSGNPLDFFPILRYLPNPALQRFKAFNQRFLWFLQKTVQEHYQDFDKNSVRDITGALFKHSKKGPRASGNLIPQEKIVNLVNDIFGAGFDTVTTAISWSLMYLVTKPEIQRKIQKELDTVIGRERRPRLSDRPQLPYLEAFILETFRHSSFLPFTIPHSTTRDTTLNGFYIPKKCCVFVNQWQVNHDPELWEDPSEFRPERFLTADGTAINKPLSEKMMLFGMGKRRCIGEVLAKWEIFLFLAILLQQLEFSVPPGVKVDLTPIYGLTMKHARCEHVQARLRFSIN
# Chain of Cytochrome P450 3A4 (Homo sapiens) (P08684 whole entry, looked up): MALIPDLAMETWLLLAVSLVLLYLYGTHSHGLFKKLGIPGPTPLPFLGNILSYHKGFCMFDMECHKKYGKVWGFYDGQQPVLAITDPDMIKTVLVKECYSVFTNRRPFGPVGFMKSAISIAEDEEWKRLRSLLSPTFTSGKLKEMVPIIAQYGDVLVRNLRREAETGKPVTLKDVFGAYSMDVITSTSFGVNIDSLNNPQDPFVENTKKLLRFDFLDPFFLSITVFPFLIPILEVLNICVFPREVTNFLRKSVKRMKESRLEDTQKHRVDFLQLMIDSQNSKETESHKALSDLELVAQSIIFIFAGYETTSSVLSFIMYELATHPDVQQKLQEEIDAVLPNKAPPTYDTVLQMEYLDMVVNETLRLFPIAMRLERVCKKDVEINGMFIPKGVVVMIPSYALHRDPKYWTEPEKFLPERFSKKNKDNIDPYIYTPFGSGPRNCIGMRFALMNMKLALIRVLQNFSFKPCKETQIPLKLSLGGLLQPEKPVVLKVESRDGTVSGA
# Chain of Cytochrome P450 2C9 (Homo sapiens) (P11712 whole entry, looked up): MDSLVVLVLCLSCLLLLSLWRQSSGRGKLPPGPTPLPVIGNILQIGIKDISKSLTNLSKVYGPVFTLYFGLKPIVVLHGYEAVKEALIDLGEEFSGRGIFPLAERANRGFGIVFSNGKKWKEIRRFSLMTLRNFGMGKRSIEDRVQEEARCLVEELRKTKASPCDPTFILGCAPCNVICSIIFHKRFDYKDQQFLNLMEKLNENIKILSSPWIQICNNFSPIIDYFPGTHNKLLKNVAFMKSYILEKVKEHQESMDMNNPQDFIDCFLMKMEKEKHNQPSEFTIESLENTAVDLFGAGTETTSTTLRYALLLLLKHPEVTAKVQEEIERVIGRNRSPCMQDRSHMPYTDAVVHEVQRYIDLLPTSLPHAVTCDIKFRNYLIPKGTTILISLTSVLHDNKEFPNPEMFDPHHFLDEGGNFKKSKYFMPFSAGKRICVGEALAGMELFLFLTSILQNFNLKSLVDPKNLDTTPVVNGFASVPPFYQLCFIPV
# Chain of Cytochrome P450 2C19 (Homo sapiens) (P33261 whole entry, looked up): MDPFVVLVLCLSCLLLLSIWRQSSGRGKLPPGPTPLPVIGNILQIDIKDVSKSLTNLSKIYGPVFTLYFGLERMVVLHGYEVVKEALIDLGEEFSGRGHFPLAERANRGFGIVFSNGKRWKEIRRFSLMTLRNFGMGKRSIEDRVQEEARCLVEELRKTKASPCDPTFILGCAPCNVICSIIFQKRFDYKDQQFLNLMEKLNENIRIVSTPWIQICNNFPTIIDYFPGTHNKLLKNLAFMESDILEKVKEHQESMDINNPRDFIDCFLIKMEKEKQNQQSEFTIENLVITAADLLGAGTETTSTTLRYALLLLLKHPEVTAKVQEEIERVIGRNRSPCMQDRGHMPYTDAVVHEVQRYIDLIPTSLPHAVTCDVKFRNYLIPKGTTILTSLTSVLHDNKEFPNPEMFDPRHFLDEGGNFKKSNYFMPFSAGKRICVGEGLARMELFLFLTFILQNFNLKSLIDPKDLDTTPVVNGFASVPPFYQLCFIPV
smiles,measurement,setting,value
COc1c(C)c2c(c(O)c1C/C=C(\C)CCC(=O)OCCN1CCOCC1)C(=O)OC2,Potency,[1],13.8 µM (active)
same,Potency,[2],inactive
same,Potency,[3],inactive
COc1ccc2cc1Oc1ccc(cc1)C[C@H]1c3c(cc4c(c3Oc3cc5c(cc3OC)CCN(C)[C@@H]5C2)OCO4)CCN1C,Potency,[1],30.9 µM (active)
same,Potency,[2],inactive
same,Potency,[3],9.52 µM (active)
O=C(O)O,Potency,[4],3.86 µM (active)
same,"activity change, negative = inhibition",[5],0.224% [at 10.5 µM]
CC(C)(c1cc(Br)c(OCC(Br)CBr)c(Br)c1)c1cc(Br)c(OCC(Br)CBr)c(Br)c1 (stereo unspecified),Potency,[4],inactive
same,Potency,[5],inactive
CC/C=C\CCCCCO,Potency,[1],inactive
same,Potency,[2],inactive
same,Potency,[3],inactive
same,Potency,[5],inactive
Cc1c(N)cccc1C(F)(F)F,Potency,[1],inactive
same,Potency,[2],13.8 µM (active)
same,Potency,[5],inactive
OCCN1CCN(CCCN2c3ccccc3Sc3ccc(C(F)(F)F)cc32)CC1,Potency,[3],3.38 µM (active)
CCCC(=O)OC(C)(C)Cc1ccccc1,Potency,[3],inactive
Cc1ccc(N/N=c2\c(=O)cc/c(=N\Nc3ccc(S(=O)(=O)O)cc3)c2=O)c(C)c1,Potency,[1],35.6 µM (active)
same,Potency,[5],inactive
CCOc1ccc2ccccc2c1C(=O)N[C@@H]1C(=O)N2[C@@H]1SC(C)(C)[C@@H]2C(=O)O,Potency,[1],inactive
same,Potency,[3],inactive
same,Potency,[5],inactive
O=C1c2ccccc2C(=O)N1SC1CCCCC1,Potency,[1],3.99 µM (active) and 7.1 µM (active)
same,Potency,[2],35.5 µM (active) and 35.6 µM (active)
same,Potency,[5],inactive
CCC(C)[O-].CCC(C)[O-].CCOC(=O)/C=C(/C)[O-].[Al+3],Potency,[3],inactive
Cc1ccc(C)cc1,Potency,[1],inactive
same,Potency,[3],inactive
same,Potency,[5],inactive
